PubChem BioAssay (EPA / NIEHS)
Records with an inconclusive call do not appear. Activity calls are given as the source filed them. Rule for the calls: active = hit-call score of the fitted dose curve at least 0.9, where 1 is the maximum; inconclusive = response in the unintended direction; inactive = score below 0.9.

read-out: ABC Transporter (ABCB11), ABCB11 (gene 8647); assay: CLD_ABCB11_48hr: CellzDirect (CLD) Gene Expression Assay for ABC Transporter (ABCB11) at 48 hours (AID 2283697)
Method: CLD_48hr is a cell-based, multiplexed-readout assay that uses hepatocyte, a human liver primary cell, with measurements taken at 48 hours after chemical dosing in a 96-well plate.CLD_ABCB11_48hr is one of 16 assay component(s) measured or calculated from the CLD_48hr assay. It is designed to make measurements of mRNA induction, a form of inducible reporter, as detected with chemiluminescence signals by Quantitative Nuclease Protection Assay (qNPA) technology.Data from the assay component CLD_ABCB11_48hr was analyzed at the endpoint, CLD_ABCB11_48hr, in the positive analysis fitting direction relative to DMSO as the negative control and baseline of activity. Using a type of inducible reporter, gain-of-signal activity can be used to understand changes in the reporter gene as they relate to the gene ABCB11. Furthermore, this assay endpoint can be referred to as a primary readout. To generalize the intended target to other relatable targets, this assay endpoint is annotated to the transporter intended target family, where subfamily is ABC transporter.
Human hepatocyte cultures were treated daily for two consecutive days with fresh dosing solutions containing appropriate concentrations of the 320 ToxCast chemicals (chemical identities were blinded to CellzDirect and other ToxCast collaborators), vehicle control (0.2% DMSO), and positive control inducers as summarized in Table 1. Due to the large number of treatment groups and chemicals examined, the ToxCast chemicals were divided into two groups (spanning two independent cultures of hepatocytes from separate donor preparations (Hu778: ToxCast plates 1 and 2; Hu776: ToxCast plates 3 and 4). Each preparation of human hepatocyte cultures was treated with respective vehicle control, medium only control, set of six positive controls/reference chemicals for the five hepatic receptor pathways, and a subset of eight of the ToxCast chemicals (indoxacarb, pyrithiobac-sodium, norflurazon, cyhalofop-butyl, methomyl, thiram, acetochlor, and propiconazole). These replicate data, coupled with internal replicates designed within the blinded ToxCast chemical library, provided additional data to evaluate interindividual differences between hepatocyte preparations and their potential impact on chemical profiles.Cell morphology and integrity were evaluated using phase-contrast microscopy as an indicator of hepatocyte cell health (Tyson & Green, 1987). Cultures for each treatment group (i.e., media, vehicle [0.2% DMSO], positive control inducers [multiple concentrations], and the ToxCast chemicals [multiple concentrations]) were observed and cell morphology was assessed relative to vehicle control cultures at each harvest time point (0, 6, 24, or 48 h). […] Images were evaluated at the conclusion of the study to assess changes in cell integrity and account for the effects of chemical exposure on uncharacteristic changes in concentration-dependent gene expression profiles. The results from these determinations of apparent cytotoxicity were annotated (yes/no) alongside the corresponding qNPA data for reference.At the conclusion of each treatment period, hepatocyte cultures (96-well) were washed with 1 volume of HBSS, lysed by addition of 25 ul ArrayPlate lysis buffer (HTG, Tucson, AZ), and 70 ul/well of Denaturation Oil, denatured by incubation at 95C for 10 min, and frozen at approximately -70C until analysis by nuclease protection assay (qNPA) (Roberts et al., 2007). For qNPA analysis, cell lysates were thawed at 50C for approximately 30 min, qNPA probes were added, and samples were incubated at 95C for 10 min to begin the detection process by denaturing the target RNA, dissociating the duplexes and secondary structure hybridization. At the conclusion of the hybridization period, S1 nuclease reagent was added to each sample to digest all nonprotected nucleotides at 50C for 60-90 min. […]

| SMILES | outcome | AC50 |
| --- | --- | --- |
| COC(=O)c1c(Cl)nn(C)c1S(=O)(=O)NC(=O)Nc1nc(OC)cc(OC)n1 | inactive | – |
| N#CSCSc1nc2ccccc2s1 | – | 34.1 µM (active) |
| CCOC(=O)C(C)Oc1ccc(Oc2cnc3cc(Cl)ccc3n2)cc1 (stereo unspecified) | inactive | – |
| CCCCCOC(=O)COc1cc(N2C(=O)C3=C(CCCC3)C2=O)c(F)cc1Cl | inactive | – |
| C#CCOC(=O)[C@@H](C)Oc1ccc(Oc2ncc(Cl)cc2F)cc1 | inactive | – |
| CCCOC(=O)c1ccc(C(=O)OCCC)nc1 | inactive | – |
| OB(O)O | inactive | – |
| COCCO | inactive | – |
| CCCCC(CC)COC(=O)c1ccccc1C(=O)O (stereo unspecified) | inactive | – |
| CCNc1nc(N)nc(Cl)n1 | inactive | – |
| CCCN(CCC)C(=O)SCC | inactive | – |
| c1ccc(Nc2ccccc2)cc1 | inactive | – |
| O=C(Nc1ccc([N+](=O)[O-])cc1Cl)c1cc(Cl)ccc1O | inactive | – |
| CCC(C)OC(=O)N1CCCCC1CCO (stereo unspecified) | inactive | – |
| CCOC(=O)[C@H](C)Oc1ccc(Oc2nc3ccc(Cl)cc3o2)cc1 | inactive | – |
| CC1(C)C(C=C(Cl)Cl)C1C(=O)OCc1cccc(Oc2ccccc2)c1 (stereo unspecified) | inactive | – |
